Screening results deposited in PubChem BioAssay by National Center for Advancing Translational Sciences (NCATS).
ELG1 DNA repair: qHTS screen for small molecules that inhibit ELG1-dependent DNA repair in human embryonic kidney (HEK293T) cells expressing luciferase-tagged ELG1 | HEK293T ELG1-luciferase reporter, luminescence, 16 h; DNA damage induced by 5-fluorouridine | Potency, µM (titrated, usually from 46.1 µM), inactives show at the top dose activity change, negative = inhibition, most hits filed as inhibitors | actives 2.3% (n = 330,000) | AID 504467, 2011; further: potency means the concentration at half of the fitted maximal effect; nearly all actives have a fitted effect of over 55% in size
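In this reporter screen, reduction of luminescence relative to DMSO vehicle indicated activity. Compounds and 5-fluorouridine were added together to 2,000 cells per well, incubated for 16 hr at 37 °C, then developed with ONE-Glo.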
Coupling enz: qHTS Assay for Inhibitors of Fructose-1,6-bisphosphate Aldolase from Giardia Lamblia: Coupling assay counterscreen | actives 0.67% (n = 290,000) | AID 2472, 2010 | activity change, negative = inhibition, % at 58.2 µM, hits read low | coupling enzyme system counterscreen, AmpLite Red fluorescence; in the data active means activity change below about -30%
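Coupling enzymes only (glyceraldehyde-3-phosphate) + compound, at 57.5 uM final, 10 min RT; add substrate/coupling/AmpLite Red mix, 20 min RT; fluorescence ex 525/em 598 nm. Actives flag coupling-system interference.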
Giardia killer: Small Molecules that selectively kill Giardia lamblia: qHTS. AID 540267, 2011. actives 0.15% (n = 340,000). activity change, % at 7.66 µM, hits read low. Giardia lamblia trophozoite viability; in the data active means activity change below about -80%; inconclusive means between about -30% and that limit;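 further: parasites exposed to compound for two days anaerobically before the ATP read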
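ATP-content bioluminescence gauges trophozoite survival. Cells (100/well) receive compound and incubate anaerobically for 48 hrs at 37 deg C; detection reagent follows for 15-30 min at room temperature.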
Sfp PPTase inh: qHTS Assay for Inhibitors of Bacillus subtilis Sfp phosphopantetheinyl transferase (PPTase). Biochemical Sfp PPTase activity, qHTS. Potency, µM, for the others: largest response in the series, negative = inhibition, actives largely listed as inhibitors. actives 3.5% (n = 310,000). AID 1490, 2009;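 further: the enzyme is Sfp with the accession as filed and its product quenches rhodamine fluorescence; potency means the concentration at half of the fitted maximal effect; 0% = enzyme reaction without inhibitor and -100% = no enzyme wells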
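With Hepes-Na pH 7.6 buffer containing 10 mM MgCl2, Sfp (15 nM) modified BHQ-2-YbbR (12.5 uM) using rhodamine-CoA (5 uM). Two reads 30 minutes apart at 525/598 nm yielded each well's rate.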
* marks the source's active call; other numbers are inactive results; ? = inconclusive; · = no result shown; ! = repeats disagree. In the library only some 5.5% were active in any assay of this set; here they are far more common. Unless noted, the call rests on the fitted dose curve; in most records, active means well fitted curve in the direction sought with a large enough effect; inconclusive means small, poorly fitted or top-dose-only effect, or another doubt; inactive means no such curve, though single readings can be large; an effect the other way counts as inactive or inconclusive. Unless noted, on the % scale 0 is the no-effect control and ±100 the full control effect.

SMILES	ELG1 DNA repair	Coupling enz	Giardia killer	Sfp PPTase inh
COC(=O)C1C(O)C(C)C(O)C(C)/C=C\C=C(/C)C(=O)Nc2c(C)c(OC(C)=O)c3c(c2O)C(=O)C(C)=C2OCOC(=C23)/C(C)=C/C(C)(O)C(O)C(C)C1O (stereo unspecified)	-17%	-30*	-2	11%
[N-]=[N+]=CC(=O)OCC(N)C(=O)O (stereo unspecified)	·	0	·	-9%
CCCCn1c(N)c(C(=O)NCc2cccs2)c2nc3ccccc3nc21	23µM*	-21	-15	-6%
C[C@H]1COC(=O)[C@@H](Cc2ccc(F)cc2)CC/C=C/C[C@@H](CC(=O)N(CCO)Cc2ccccc2)C(=O)N1	?	·	-12	·
COC(=O)C12CC3=CC(CC3=O)Cc3ccccc3[C@@H]1CNC2=O (stereo partly specified)	·	4	·	25%
O=Cc1cn(Cc2c(F)cccc2Cl)c2ccccc12	?	-3	15	50µM*
COc1ccc(/C=C/C(=O)N2CC3C[C@@H](C2)Cn2c3cccc2=O)cc1OC	·	1	·	-11%
COc1cc(C=C2C(=O)NC(=O)NC2=O)ccc1OCc1ccc([N+](=O)[O-])cc1	?	-1	10	32µM*
O=S(=O)(c1ccccc1C(F)(F)F)N1CCN(c2ncnc3sccc23)CC1	16µM*	·	-7	·
O=P(Nc1ccccc1)(Nc1ccccc1)Oc1ccc(Cl)cc1	?	1	0	7%
CC1=C(C(=O)O)N2C(=O)C(NC(=O)Cc3ccccc3)C2SC1 (stereo unspecified)	0%	3	-4	10µM*
CCOC(=O)c1ccc(N2C(=O)CC(N3CC=C(c4ccc(F)cc4)CC3)C2=O)cc1 (stereo unspecified)	10%	-16	-17	32µM*
C=CCN1CCC23c4c5ccc(O)c4OC2/C(=N/N=C2\CCC4(O)C6Cc7ccc(O)c8c7C4(CCN6CC=C)C2O8)CCC3(O)C1C5 (stereo unspecified)	·	·	·	-9%
CN1CC[C@]2(C)c3cc(O)ccc3N(C)[C@@H]12	·	-69*	·	-24%
Cc1cc(C)cc(N2C(=O)NC(=O)/C(=C\c3cccn3-c3ccccc3)C2=O)c1	-8%	2	-6	-4%
CCN(CC)C(=O)c1ccc(NC(=O)COc2ccc(-c3nn(C)c(=O)c4ccccc34)cc2)cc1	?	1	-3	7%
CC(C)(C)NC[C@H](O)c1cc(Cl)c(N)c(Cl)c1	·	1	·	5%
COc1ccc(CN2C(=O)NC(=O)/C(=C\c3cc(OC)c(OC)c(OC)c3)C2=O)cc1	?	-2	-4	-9%
CC(=O)C(Sc1ncnc2c1nnn2-c1ccc(F)cc1)C(=O)N(C)C (stereo unspecified)	?	-5	-21	10µM*
C/C1=C\[C@@H](C)C/C=C/[C@H]2[C@@H]3O[C@]3(C)[C@@H](C)[C@H]3[C@H](Cc4c[nH]c5ccccc45)NC(=O)[C@]32C(=O)/C=C/C(=O)[C@@H]1O	?	-1	-20	13µM*
CCN(CC)c1ccc(C=C2C(=O)N(C)C(=S)N(C)C2=O)o1	?	1	1	-17%
CN1C(=O)/C(=C\N2CCc3ccccc32)C(=O)NC1=S	29%	-8	-8	35µM*
CC(=O)Oc1ccc2c3c1OC1[C@@H](OC(C)=O)C=C[C@H]4[C@H](C2)N(C)CC[C@]314 (stereo partly specified)	·	·	·	25%
Cc1ccc(NC(=O)c2cn(CCC#N)nc2-c2ccc3c(c2)OCCO3)c([N+](=O)[O-])c1	18µM*	0	4	12%
Oc1cc2c(cc1O)[C@H]1c3ccccc3CN[C@@H]1CC2	·	-6	·	32µM*
SMILES	ELG1 DNA repair	Coupling enz	Giardia killer	Sfp PPTase inh
C=CCN1CC[C@]23c4c5ccc(O)c4O[C@H]2[C@@H](O)C=C[C@H]3[C@H]1C5	·	·	·	-17%
CN(C)c1ccc(C(=O)N/N=C/C23CC[C@@H](O)CC2(O)CC[C@@H]2[C@@H]3CCC3(C)C(C4=CC(=O)OC4)CCC23O)cc1 (stereo partly specified)	8.2µM*	0	1	7%
c1ccc(N2CCCC3(CCNCC3)C2)nc1	·	1	·	-2%
COc1cc2c(cc1OC)-c1c(O)c(OC)cc3c1[C@H](C2)N(C)CC3	·	-26	·	?
CCCCn1c(O)c(C(C)=NCc2ccc3c(c2)OCO3)c(=O)[nH]c1=O	?	1	2	4%
CN1[C@@H]2CC[C@H]1CC(OC(c1ccc(F)cc1)c1ccc(F)cc1)C2 (stereo partly specified)	·	3	·	1%
COCCCn1c(N)c(C(=O)NCCC(C)C)c2nc3ccccc3nc21	?	-46*	-1	-8%
C[C@@H]1CN([C@@H](C)CO)C(=O)c2cccc(NC(=O)c3ccncc3)c2O[C@@H]1CN(C)Cc1ccc(-c2ccccc2)cc1	1%	·	-7	·
CN1C(=O)C(=Cc2ccccc2OCCOc2ccc([N+](=O)[O-])cc2)C(=O)N(C)C1=O	6%	0	15	71µM*
COc1ccc([N+](=O)[O-])cc1N=Cc1c(O)n(CCc2ccccc2)c(=O)n(C(C)C)c1=O	16µM*	-3	-8	-11%
CCCCCn1c(=O)c(C(=O)Nc2nc3ccccc3[nH]2)c(O)c2ccccc21	?	1	42	16%
CC1C(=O)OC2CCN3CC=C(COC(=O)[C@](C)(O)[C@]1(C)O)C23 (stereo partly specified)	·	2	·	33%
O=C1NC(=O)C(=Cc2ccc(Oc3ccc([N+](=O)[O-])cc3)cc2)C(=O)N1	-8%	-14	-3	20µM*
COc1ccc(N2C(=O)CC(N3CCC(n4c(=O)[nH]c5ccccc54)CC3)C2=O)cc1 (stereo unspecified)	0%	3	11	8%
CC[C@H](Oc1ccc(Cl)cc1)C(=O)OC1C[C@H]2CC[C@@H](C1)N2C (stereo partly specified)	·	-4	·	-1%
COC(=O)[C@H]1[C@@H](c2ccccc2)[C@@]2(c3ccccc3)Oc3ccccc3[C@@]1(O)[C@@H]2O	·	0	·	6%
CCCC(C)c1nnc(NC(=O)CCS(=O)(=O)c2ccccc2)s1 (stereo unspecified)	-20%	1	-19	18µM*
COc1cccc(C(=O)N2CCN(Cc3ccccn3)CC2)c1OC	-8%	-55*	18	79µM*
CC(C)N1CCN(c2ccc(O)cc2)CC1	-8%	-51*	4	-91%
COc1ccc(CCNC(=O)c2c(N)n(CCN3CCOCC3)c3nc4ccccc4nc23)cc1OC	16µM*	0	-5	-14%
CCOc1cc(/C=C2\C(=O)NC(=O)N(C)C2=O)cc([N+](=O)[O-])c1O	-1%	1	-3	28µM*
CC(C)CN1CC2(CCN(C(=O)c3ccncc3)CC2)C1	·	1	·	12%
COc1ccc(Cn2c(N)c(C(=O)NCc3ccco3)c3nc4ccccc4nc32)cc1	?	-5	2	45µM*
CC/C=C\C/C=C\C/C=C\C/C=C\C/C=C\CCCC(=O)NCCO	·	0	·	-6%
CC(=O)[O][Hg][c]1ccccc1	·	-48*	·	0.18µM*
Cc1ccc(-n2nc(C)c3c2NC(=O)CSC3c2ccc3c(c2)OCO3)cc1 (stereo unspecified)	-2%	1	-10	56µM*
CCn1cc(C=C2C(=O)NC(=O)NC2=O)c2ccccc21	?	2	3	-9%
